# From the supplement of paper PMC7393113
# ± gives the standard deviation of the averaged measurements.
# Test system: iBMDM (immortalised mouse bone-marrow-derived macrophages), LPS-stimulated
# Assay: mitochondrial superoxide (MitoSOX fluorescence) fold increase over unstimulated control; higher = more LPS-induced mitochondrial ROS (less inhibition)
# Details: inhibitor concentration: 500 nM; LPS: 100 ng/ml; time after LPS: 1 h
# How it was run: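 Cells were immortalised mouse bone-marrow-derived macrophages, plated in triplicate and switched to phenol-red-free 1% FCS/DMEM for 20 h. Kinase inhibitors (500 nM, 30 min) preceded MitoSox loading (1 μM, 10 min) and LPS addition (100 ng/ml), with 510/580 nm fluorescence read every 60 min for 4 h. Mitochondrial superoxide is reported as averaged fold induction over untreated macrophages.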
row,Structure (SMILES),mitochondrial superoxide
1,CC(C)(C)c1cc(C=C(C#N)C#N)cc(C(C)(C)C)c1O [Tyrphostin 9],1.17 ± 0.033
2,Cn1cc(C2=C(c3cn(C4CCN(Cc5ccccn5)CC4)c4ccccc34)C(=O)NC2=O)c2ccccc21,1.7 ± 0.15
3,N#CC(C#N)=Cc1ccc(O)c(O)c1,1.364 ± 0.013
4,O=c1[nH]c2ccc(Cl)cc2c(N[C@@H]2CN3CCC2CC3)c1-c1nc2ccccc2[nH]1,1.2 ± 0.013
5,CCN1CCN(C(=O)Cc2ccc(Nc3ncc(F)c(Nc4ccc(C(=O)Nc5ccccc5Cl)cc4)n3)cc2)CC1 [Aurora A Inhibitor I],1.17 ± 0.065
6,COC[C@H]1OC(=O)c2coc3c2[C@@]1(C)C1=C(C3=O)[C@@H]2CCC(=O)[C@@]2(C)C[C@H]1OC(C)=O [Wortmannin],1.4 ± 0.084
7,CC(C)(C)c1cc(C=C(C#N)C#N)cc(Br)c1O,1.12 ± 0.029
8,Cc1ccccc1-n1c(Cn2ncc3c(N)ncnc32)nc2cccc(C)c2c1=O,1.14 ± 0.012

# Same assay, conditions: inhibitor concentration: 500 nM; LPS: 100 ng/ml; time after LPS: 2 h
row,Structure (SMILES),mitochondrial superoxide
1,CC(C)(C)c1cc(C=C(C#N)C#N)cc(C(C)(C)C)c1O [Tyrphostin 9],1.21 ± 0.041
2,Cn1cc(C2=C(c3cn(C4CCN(Cc5ccccn5)CC4)c4ccccc34)C(=O)NC2=O)c2ccccc21,1.76 ± 0.18
3,N#CC(C#N)=Cc1ccc(O)c(O)c1,1.45 ± 0.055
4,O=c1[nH]c2ccc(Cl)cc2c(N[C@@H]2CN3CCC2CC3)c1-c1nc2ccccc2[nH]1,1.4 ± 0.045
5,CCN1CCN(C(=O)Cc2ccc(Nc3ncc(F)c(Nc4ccc(C(=O)Nc5ccccc5Cl)cc4)n3)cc2)CC1 [Aurora A Inhibitor I],1.24 ± 0.014
6,COC[C@H]1OC(=O)c2coc3c2[C@@]1(C)C1=C(C3=O)[C@@H]2CCC(=O)[C@@]2(C)C[C@H]1OC(C)=O [Wortmannin],1.45 ± 0.05
7,CC(C)(C)c1cc(C=C(C#N)C#N)cc(Br)c1O,1.16 ± 0.069
8,Cc1ccccc1-n1c(Cn2ncc3c(N)ncnc32)nc2cccc(C)c2c1=O,1.25 ± 0.041

# Same assay, conditions: inhibitor concentration: 500 nM; LPS: 100 ng/ml; time after LPS: 4 h
row,Structure (SMILES),mitochondrial superoxide
1,CC(C)(C)c1cc(C=C(C#N)C#N)cc(C(C)(C)C)c1O [Tyrphostin 9],1.275 ± 0.0071
2,Cn1cc(C2=C(c3cn(C4CCN(Cc5ccccn5)CC4)c4ccccc34)C(=O)NC2=O)c2ccccc21,1.92 ± 0.14
3,N#CC(C#N)=Cc1ccc(O)c(O)c1,1.666 ± 0.0094
4,O=c1[nH]c2ccc(Cl)cc2c(N[C@@H]2CN3CCC2CC3)c1-c1nc2ccccc2[nH]1,1.68 ± 0.044
5,CCN1CCN(C(=O)Cc2ccc(Nc3ncc(F)c(Nc4ccc(C(=O)Nc5ccccc5Cl)cc4)n3)cc2)CC1 [Aurora A Inhibitor I],1.32 ± 0.049
6,COC[C@H]1OC(=O)c2coc3c2[C@@]1(C)C1=C(C3=O)[C@@H]2CCC(=O)[C@@]2(C)C[C@H]1OC(C)=O [Wortmannin],1.78 ± 0.079
7,CC(C)(C)c1cc(C=C(C#N)C#N)cc(Br)c1O,1.11 ± 0.063
8,Cc1ccccc1-n1c(Cn2ncc3c(N)ncnc32)nc2cccc(C)c2c1=O,1.32 ± 0.04
